High-throughput results as filed in PubChem BioAssay.
Mcl1-Noxa inh: disrupts binding of human Mcl-1 to Noxa peptide | Q07820 | TR-FRET Mcl-1/Noxa peptide binding, 2 h | inhibition, % at 21.7 µM | 220,000 compounds, 1.5% hits;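 active = compounds that cut the protein-peptide binding signal by more than 50% relative to plate controls in a single-dose test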;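 note: His-tagged Mcl-1 with rhodamine Noxa BH3 peptide and terbium anti-His antibody; 0% = Mcl-1 plus Noxa peptide wells and 100% = peptide-only wells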
Mcl1-Bid inh: Mcl-1/Bid interaction inhibition | TR-FRET Mcl-1/Bid-Dy647 peptide binding, 1536-well | inhibition, % at 21.7 µM | 220,000 compounds, 0.97% hits | AID 1021;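 active = compounds that cut the binding signal by more than half at the single screening dose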;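 note: His-tagged Mcl-1 with europium anti-His antibody binding Bid BH3 peptide; 0% = Mcl-1 plus peptide wells and 100% = peptide-only wells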
Arbovirus anti: blocks arbovirus infection; 200,000 compounds, 0.37% hits; inhibition, % at 10 µM; arbovirus infection cell-based antiviral screen; in the data active = inhibition above about 30%
14-3-3 Bad inh: disrupts binding of bovine 14-3-3 zeta to phospho-Bad peptide. 220,000 compounds, 0.71% hits. TR-FRET 14-3-3zeta/Dy647-pBad peptide displacement, 1 h. inhibition, % at 21.7 µM;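 active = inhibition above about 70%, limit read from the data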;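 note: 0% = full 14-3-3 plus peptide FRET controls and 100% = background without 14-3-3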
Bim-Mcl-1: human Bim-Mcl-1 interaction inhibition; Bead-based flow cytometry, Bim peptide-Mcl-1 binding; 190,000 compounds, 0.1% hits; AID 1009; inhibition, % at 10 µM; in the data active = inhibition above about 40%;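 note: 0% = no compound tracer wells and 100% = peptide blocker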
* = called active by the depositor; x = not tested or not shown; ! = not confirmed by another sample; [ ] = remark or other dose. Hits are enriched below; roughly 3% of the tested compounds scored in any of these assays.

SMILES	Mcl1-Noxa inh	Mcl1-Bid inh	Arbovirus anti	14-3-3 Bad inh	Bim-Mcl-1
Cc1csc(NC(=O)CN2C(=O)C3CC=CCC3C2=O)n1 (centres undefined)	12	-18	31*	6	-2
COC(=O)[C@@H]1C[C@@]2(O)[C@@H](O)[C@@H](O)[C@@H](O)C[C@H]2N1CC(c1ccccc1)c1ccccc1	-4	-56	x	-3	x
CNc1nnc(-c2cc3cc(Cl)ccc3oc2=O)s1	64*	13	2	60	-1
COc1ccc(-c2ccc(/C=N/NC(=O)c3cccnc3)o2)c([N+](=O)[O-])c1	74*	38	-5	79*[fluorescence artefact?]	1
Cc1ccc2c(c1)N(CCC(=O)NCCN1CCOCC1)C(=O)CO2	52*	-7	2	-9	-3
N#Cc1ccccc1NC(=O)c1ccccc1OCC(=O)NCc1ccco1	4	-37	31*	0	0
O=C(CC1S/C(=N/N=C/c2ccco2)NC1=O)Nc1ccccc1 (centres undefined)	18	-31	-1	-13	-1
COc1cc(C(CCN2CCCCC2)c2c(OC)cc(OC)c3c(C)cc(=O)oc23)cc(OC)c1OC (centres undefined)	10	-65	x	-6	x
COc1cccc(-c2nc(NC(C)C)c3ccccc3n2)c1O	33	-58	-17	45	0
COc1ccc(/C=C2\SC(=O)N(CC(=O)NNC(=O)c3ccccc3O)C2=O)cc1	53*	48	-23	62	-2
CCOC(=O)C1=C(O)/C(=C\c2cccs2)N=C1C	7	-9	-4	-6	-2
O=C(N/N=C\c1c(O)ccc2ccccc12)c1ccc(Cn2cccn2)o1	51*	-70	-33	-18	0
CCN(CC)S(=O)(=O)c1ccc(OC)c(NC(=O)c2cc(=O)[nH]c3ccccc23)c1	34	0	-5	12	1
N#CCC(=O)Nc1ccc(C(=O)Nc2cccc(S(N)(=O)=O)c2)cc1	20	-26	x	-9	x
Cc1ccc(C)c(S(=O)(=O)Nc2cc(SCC(=O)O)c(O)c3ccccc23)c1	79*	-16	-28	84*[fluorescence artefact?]	4
O=C(CSc1ccccn1)Nc1ccc2ccccc2c1	3	-2	-10	-18	0
O[C@@H](CNC[C@H](O)c1ccccc1)c1ccccc1	-13	-2	17	22	9
